Experimental data: PubChem BioAssay AID1159580 (chemical genetic matrix, 2015)
Out of some 5,500 compounds screened, about 2,000 (36%) were called active. Roughly 18% stayed inconclusive and do not appear here. Rule as the data show it: active = normalized growth mostly below about 0.91 (no sharp cut-off); inconclusive = no clear call, values can overlap the other calls; inactive = mostly above about 0.92. The list shows a part of the results.

Experiment: chemical genetic growth profiling, strain panel (AID 1159580);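 also: tested at 20 µM; growth read once vehicle control cultures reached saturation at 30 °C; 1 = growth at the plate median or of vehicle wells; lower values mean less growth of the strain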
Conditions: S. cerevisiae deletion strains, growth OD

Measured: normalized growth

Cc1cc(N=Cc2cc(Cl)cc(Cl)c2O)no1
active: locus YDL214C, strain PRR2, stronger effect = lower value 0.561 | locus YDR477W, strain SNF1, stronger effect = lower value 0.526 | locus YER123W, strain YCK3, stronger effect = lower value 0.307 | locus YER133W, strain GLC7, stronger effect = lower value 0.576 | locus YFR019W, strain FAB1, stronger effect = lower value 0.517 | locus YGR040W, strain KSS1, stronger effect = lower value 0.574 | locus YGR052W, strain FMP48, stronger effect = lower value 0.504 | locus YGR092W, strain DBF2, stronger effect = lower value 0.187 | locus YHR030C, strain SLT2, stronger effect = lower value 0.26 | locus YHR079C, strain IRE1, stronger effect = lower value 0.249 | locus YHR082C, strain KSP1, stronger effect = lower value 0.493 | locus YHR205W, strain SCH9, stronger effect = lower value 0.407 | locus YJL095W, strain BCK1, stronger effect = lower value 0.259 | locus YJL157C, strain FAR1, stronger effect = lower value 0.478 | locus YJR066W, strain TOR1 (second series), stronger effect = lower value 0.565 | locus YJR066W, strain TOR1, stronger effect = lower value 0.387 | locus YKL048C, strain ELM1, stronger effect = lower value 0.651 | locus YKL067W, strain YNK1, stronger effect = lower value 0.521 | locus YKL101W, strain HSL1, stronger effect = lower value 0.5 | locus YKL203C, strain TOR2, stronger effect = lower value 0.613 | locus YLR113W, strain HOG1, stronger effect = lower value 0.337 | locus YLR133W, strain CKI1, stronger effect = lower value 0.486 | locus YLR403W, strain SFP1, stronger effect = lower value 0.375 | locus YML070W, strain DAK1, stronger effect = lower value 0.372 | locus YMR205C, strain PFK2 (second series), stronger effect = lower value 0.514 | locus YNL020C, strain ARK1, stronger effect = lower value 0.462 | locus YNL183C, strain NPR1, stronger effect = lower value 0.429 | locus YNL307C, strain MCK1 (second series), stronger effect = lower value 0.37 | locus YOL136C, strain PFK27, stronger effect = lower value 0.349 | locus YOR061W, strain CKA2, stronger effect = lower value 0.32 | locus YOR119C, strain RIO1, stronger effect = lower value 0.571 | locus YOR231W, strain MKK1, stronger effect = lower value 0.272 | locus YPL031C, strain PHO85, stronger effect = lower value 0.483 | locus YPL153C, strain RAD53, stronger effect = lower value 0.405 | locus YPL204W, strain HRR25, stronger effect = lower value 0.467 | locus YPL256C, strain CLN2, stronger effect = lower value 0.343
inactive: locus YAR019C, strain CDC15, stronger effect = lower value 0.945 | locus YBL105C, strain PKC1, stronger effect = lower value 0.964 | locus YBR135W, strain CKS1, stronger effect = lower value 0.971 | locus YBR136W, strain MEC1, stronger effect = lower value 0.953 | locus YBR160W, strain CDC28, stronger effect = lower value 0.964 | locus YDL017W, strain CDC7, stronger effect = lower value 0.968 | locus YDL028C, strain MPS1, stronger effect = lower value 0.95 | locus YDL101C, strain DUN1, stronger effect = lower value 0.965 | locus YDL108W, strain KIN28, stronger effect = lower value 0.957 | locus YDL132W, strain cdc53, stronger effect = lower value 0.975 | locus YDR052C, strain DBF4, stronger effect = lower value 0.972 | locus YDR054C, strain cdc34, stronger effect = lower value 0.965 | locus YDR226W, strain ADK1, stronger effect = lower value 0.974 | locus YFL009W, strain cdc4, stronger effect = lower value 0.97 | locus YFL029C, strain CAK1, stronger effect = lower value 0.958 | locus YFR003C, strain YPI1, stronger effect = lower value 0.95 | locus YFR028C, strain CDC14, stronger effect = lower value 0.971 | locus YIL147C, strain SLN1, stronger effect = lower value 0.946 | locus YJL128C, strain PBS2, stronger effect = lower value 0.952 | locus YJR016C, strain ILV3, stronger effect = lower value 0.973 | locus YKL193C, strain SDS22, stronger effect = lower value 0.971 | locus YMR001C, strain CDC5, stronger effect = lower value 0.963 | locus YMR277W, strain FCP1, stronger effect = lower value 0.968 | locus YNL006W, strain LST8, stronger effect = lower value 0.969 | locus YNL161W, strain CBK1, stronger effect = lower value 0.967 | locus YNL207W, strain RIO2, stronger effect = lower value 0.977 | locus YNL222W, strain SSU72, stronger effect = lower value 0.96 | locus YOL078W, strain AVO1, stronger effect = lower value 0.967 | locus YOR329C, strain SCD5, stronger effect = lower value 0.952 | locus YPL209C, strain IPL1, stronger effect = lower value 0.969 | locus YPR025C, strain CCL1, stronger effect = lower value 0.969 | locus YPR106W, strain ISR1, stronger effect = lower value 0.976 | locus YPR111W, strain DBF20, stronger effect = lower value 0.972 | strain NNK1, stronger effect = lower value 0.965 | strain TSCII, stronger effect = lower value 0.96
